From PubChem
Sampled rows, rich in hits. Any-hit rate of the full collection: about 1.6%.
KCNQ2 block: rat KCNQ2 potassium channel inhibitors, primary screen, cell-based, CHO-K1, FluxOR thallium flux, B-score. 20 min; active compounds read low. B-score at 10 µM. actives 1.1% (n = 310,000);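 active = fluorescence ratio B-score at most minus 3 library SDs, with starting brightness B-score within 2 library SDs, cut at about -5.5 in these data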
KCNQ2 enhance: potentiators of rat KCNQ2 potassium channel | Potassium voltage-gated channel subfamily KQT member 2 (Rattus norvegicus), O88943 | CHO-K1 KCNQ2, FluxOR thallium flux fluorescence; active compounds read high | actives 0.54% (n = 310,000) | B-score at 10 µM;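 active = fluorescence ratio B-score at least 3 SD of library B-scores, with initial fluorescence B-score within 3 of them, cut at about 5.3 in these data; same plate scores as AID 2156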;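 note: B-score of peak minus minimum over baseline fluorescence ratio after K+ and Tl+ stimulus; positive B-score means potentiation of KCNQ2 with more thallium influx and brighter signal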
Kir21 confirm: mouse Kir2.1 channel blockers, retest, confirmation, cell-based, FluxOR thallium flux, duplicate; AID 2032, 2009; actives 41% (n = 2,300); Kir2.1-expressing cells, FluxOR thallium flux fluorescence; active compounds read low; shares compounds with KCNQ2 enhance; Tl flux remaining, % of negative control (active compounds read low), % at 10 µM;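 active = Primary-screen hit whose thallium flux fell at least 3 control SD below untreated wells in both duplicates, with normal baseline fluorescence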;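 note: 0% = blank wells without stimulus and 100% = stimulated no-compound controls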
Target sequence (P35561 whole entry, looked up): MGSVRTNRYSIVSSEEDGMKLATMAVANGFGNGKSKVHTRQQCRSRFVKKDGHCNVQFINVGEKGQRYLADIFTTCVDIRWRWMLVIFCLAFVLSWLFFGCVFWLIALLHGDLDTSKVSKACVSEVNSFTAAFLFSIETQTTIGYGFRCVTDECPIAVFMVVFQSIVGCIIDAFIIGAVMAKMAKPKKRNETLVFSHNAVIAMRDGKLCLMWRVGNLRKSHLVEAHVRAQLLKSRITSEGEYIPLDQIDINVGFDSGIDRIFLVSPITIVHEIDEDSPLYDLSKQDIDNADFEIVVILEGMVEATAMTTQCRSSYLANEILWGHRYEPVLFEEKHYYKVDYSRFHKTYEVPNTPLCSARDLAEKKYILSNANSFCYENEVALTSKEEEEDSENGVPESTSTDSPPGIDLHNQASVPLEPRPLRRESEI
HEK293 ctr: alters thallium flux in parental HEK293 cells, Kir2.1 counter-screen; shares compounds with KCNQ2 enhance; FluxOR thallium flux fluorescence; 0% = unstimulated blank wells; FluxOR signal as % of negative control (100 = no effect), % at 10 µM; actives 19% (n = 2,300); AID 2105;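 active = dye signal at least 3 control SD above or below untreated wells in both duplicates, raw fluorescence within 3, either direction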;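 note: percent is based on the flux ratio of peak minus minimum fluorescence over baseline F0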
CHO-K1 Tl ctr: nonspecific thallium flux increase in parental CHO-K1, confirmation, counter-screen for KCNQ2 potentiator project, cell-based, FluxOR thallium flux, duplicate | shares compounds with KCNQ2 enhance | activity increase over 3SD of controls, % at 10 µM | actives 43% (n = 1,200) | parental CHO-K1 cells, FluxOR thallium flux fluorescence; zero = vehicle mean+3SD, 100% = vehicle-minus-blank window;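 active = signal rise of at least 3 SD above the untreated control mean, in both duplicate wells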;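 note: counter screen of KCNQ2 potentiator hits so any rise reflects channel-independent effects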
KCNQ1 sel pot: human KCNQ1 channel potentiation off-target, confirmation, selectivity assay for KCNQ2 potentiator project, cell-based, CHO, FluxOR thallium flux; shares compounds with KCNQ2 enhance; CHO KCNQ1 stable, FluxOR thallium flux fluorescence; beyond 3SD, as % of vehicle-control signal; activation over 3SD threshold, % at 10 µM; actives 28% (n = 1,200);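 active = fluorescence ratio rise of at least 3 SD of vehicle wells above their mean, in both replicate wells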;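 note: 0% = vehicle mean plus 3 SD and 100% = vehicle minus unstimulated blank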
KCNQ2 pot conf: rat KCNQ2 channel potentiators, confirmation, cell-based, CHO, FluxOR thallium flux, duplicate; shares compounds with KCNQ2 enhance; CHO-KCNQ2 cells, FluxOR thallium flux fluorescence; potentiation, less the hit threshold, % at 10 µM; actives 68% (n = 1,200); AID 2287, 2010;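 active = fluorescence ratio rising 3 SD or more over the vehicle control mean in both replicates, plus primary screen hit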;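 note: peak minus minimum thallium fluorescence divided by baseline after K/Tl stimulus; 0% = vehicle mean plus 3 SD and 100% = vehicle minus unstimulated blank difference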
Kir21 spec: mouse Kir2.1 channel activation off-target, confirmation, selectivity assay for KCNQ2 potentiator project, cell-based, HEK293, FluxOR thallium flux; HEK293 Kir2.1, FluxOR thallium flux fluorescence; activity over 3SD threshold, % at 10 µM; shares compounds with KCNQ2 enhance; actives 2% (n = 1,200);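 active = fluorescence ratio rise of at least 3 SD above the vehicle-control mean, seen in both replicates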;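 note: 0% = vehicle mean plus 3 SD and 100% = vehicle minus no-stimulus blank window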
KCNQ2 W236L MoA: potentiators of retigabine-insensitive KCNQ2 W236L, mechanism study for KCNQ2 potentiator project, cell-based, rat KCNQ2 W236L, CHO, automated patch clamp; actives 10% (n = 940); shares compounds with KCNQ2 enhance; automated patch clamp current; AID 2558, 2010; current increase over 3SD of negative controls (%), active compounds read high, % at 25 µM;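 active = current increase at least 3 SD of the untreated controls above them in both duplicate recordings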
Numbers without * were called inactive; i = inactive; nt = not tested or not shown.

SMILES	KCNQ2 block	KCNQ2 enhance	Kir21 confirm	HEK293 ctr	CHO-K1 Tl ctr	KCNQ1 sel pot	KCNQ2 pot conf	Kir21 spec	others
COc1ccc2oc(=O)c(C(=O)N3CCN(C(=O)c4ccco4)CC3)cc2c1	i	nt	nt	nt	nt	nt	nt	nt
CCC(C)NCCOCCOc1ccccc1-c1ccccc1 (centres undefined)	i	nt	44.5%*	i	nt	nt	nt	nt
O=C(NC(=S)Nc1ccccc1)c1ccc(Br)o1	i	8.16*	i	162.0%*	129.6*	-19.2	34.8*	-24.2	KCNQ2 W236L MoA=i
Cc1cc(C)n(C(=O)Cn2nc(C)c(Br)c2C)n1	i	nt	nt	nt	nt	nt	nt	nt
CCOC(=O)C1=C(Cn2cnc3ccccc32)NC(=O)NC1c1cc(C)ccc1C (centres undefined)	i	6.61*	i	52.5%*	-10.4	-15.3	-7.9	-39.4	KCNQ2 W236L MoA=i
CCC1C(=O)C(CC)C(c2ccccc2)NC1c1ccccc1 (centres undefined)	i	nt	nt	nt	nt	nt	nt	nt
CCOC(=O)c1ccccc1NC(=O)COC(=O)CSc1ccccc1	i	0.43	nt	nt	nt	nt	nt	nt
CCc1c(C)nc(SCC(=O)N2CCCCC2C)[nH]c1=O (centres undefined)	i	5.46*	i	i	19.5*	-16.5	-25.6	-33.7
COc1ccc(C(=O)CCS(=O)(=O)c2ccc(F)cc2)cc1OC	i	6.64*	i	i	36.3*	60.0*	24.1*	-51.9	KCNQ2 W236L MoA=6.0%*
COc1ccc(CN(CCN(C)C)c2ccccn2)cc1	i	1.28	nt	nt	nt	nt	nt	nt
COc1ccc(C(=O)NCCCOC(C)C)cc1OC1CCN(C(C)=O)CC1	i	nt	nt	nt	nt	nt	nt	nt
COc1ccnc2c1c(=O)n(Cc1ccccc1Cl)c(=O)n2C	i	nt	nt	nt	nt	nt	nt	nt
O=C(CC1CC2CCC1C2)NCCc1ccc(Cl)cc1 (centres undefined)	i	5.92*	nt	nt	-0.3	-16.7	0.8*	-74.7	KCNQ2 W236L MoA=i
CCn1c(CNc2ccc(Cl)cc2)nnc1SCC(=O)OC1CCCCC1	i	0.06	71.0%*	i	nt	nt	nt	nt
COc1cccc(CNCCc2c[nH]c3ccccc23)c1OCc1ccc(F)cc1	-7.96*	-7.96	i	i	nt	nt	nt	nt
c1ccc(COc2ccc(CNCc3cccs3)cc2)cc1	i	nt	10.5%*	72.0%*	nt	nt	nt	nt
O=C(CN1CCN(Cc2ccc(Cl)cc2)CC1)N1CCc2ccccc21	i	0.49	35.0%*	i	nt	nt	nt	nt
CCc1noc(C)c1C(=O)Nc1nnc(C2CCCCC2)s1	i	nt	nt	nt	nt	nt	nt	nt
COc1cc(NC(=O)CSc2nc(=O)n(CCN3CCOCC3)c3c2CCCC3)cc(OC)c1	i	nt	nt	nt	nt	nt	nt	nt
COc1ccccc1OCC(=O)N(Cc1nc(-c2ccccc2)no1)C(C)C	i	0.76	nt	nt	nt	nt	nt	nt
CCc1nnc(NC(=O)c2nc(S(=O)(=O)Cc3cccc(C)c3)ncc2Cl)s1	i	18*	nt	nt	5.0*	-1.1	64.5*	-56.9	KCNQ2 W236L MoA=19.5%*
Oc1c(Br)cc(Br)cc1/C=N/NC(=S)N[C@H]1CC2C=CC1C2 (some centres undefined)	i	0.28	nt	nt	nt	nt	nt	nt
O=C(Cc1ccc(Br)cc1)NCc1ccccc1	i	0.02	nt	nt	nt	nt	nt	nt
COc1ccc(C(=O)NC(C)c2ccc(-n3ccnc3)cc2)cc1[N+](=O)[O-] (centres undefined)	i	0.8	nt	nt	nt	nt	nt	nt
CCCCCCOC(=O)C[N+](C)(C)CCOC1CC2CCC1(C)C2(C)C (centres undefined)	i	nt	24.5%*	i	nt	nt	nt	nt
SMILES	KCNQ2 block	KCNQ2 enhance	Kir21 confirm	HEK293 ctr	CHO-K1 Tl ctr	KCNQ1 sel pot	KCNQ2 pot conf	Kir21 spec	others
COc1ccc(NC(=S)NC(=O)c2ccc(Br)o2)cc1	i	8.52*	i	199.5%*	-5.6	-4.5	38.9*	-22.9	KCNQ2 W236L MoA=i
CC(C)OP(=O)(OC(C)C)/C(C=O)=N\Nc1ccc([N+](=O)[O-])cc1	i	1.49	nt	nt	nt	nt	nt	nt
CC1(C)CCC[C@@]2(C)CC=C(C(=O)O)[C@@H]3C[C@]312	i	nt	nt	nt	nt	nt	nt	nt
CN1CCN(S(=O)(=O)c2ccc(NC(=O)Cc3ccc([N+](=O)[O-])cc3)cc2)CC1	i	nt	nt	nt	nt	nt	nt	nt
Cc1ccc(C(=O)CC(=O)c2ccccc2)cc1	i	1.34	nt	nt	nt	nt	nt	nt
CC1(C)CC(=O)C(C(c2ccc(Br)cc2)C2C(=O)CC(C)(C)CC2=O)C(=O)C1	i	nt	nt	nt	nt	nt	nt	nt
CCOc1ccccc1C(=O)NC(C)c1ccc2c(c1)OCO2 (centres undefined)	i	2.71	nt	nt	nt	nt	nt	nt
CN[C@H]1CC[C@@H](c2ccc(Cl)c(Cl)c2)c2ccccc21	i	nt	32.0%*	i	nt	nt	nt	nt
O=C(N/N=C/c1nn(-c2ccccc2)cc1-c1ccc(Cl)cc1)c1ccncc1	i	0.06	nt	nt	nt	nt	nt	nt
CCOC(=O)N1CCN(C(=O)CN(c2cccc(C)c2)S(=O)(=O)c2ccc(C)cc2)CC1	i	1.05	nt	nt	nt	nt	nt	nt
CC(OC(=O)c1cc(S(=O)(=O)N(C)C)ccc1N1CCCC1)C(=O)NCc1ccccc1 (centres undefined)	i	1.29	nt	nt	nt	nt	nt	nt
COc1ccc(Oc2c(-c3ccc(O)cc3O)n[nH]c2C)cc1	i	nt	61.0%*	i	nt	nt	nt	nt
Cc1ccccc1NC(=O)c1cccc(N2C(=O)C3C4CC(C(Br)C4Br)C3C2=O)c1 (centres undefined)	i	nt	nt	nt	nt	nt	nt	nt
CCOCCCNc1ncnc2c1[nH]c1ccccc12	i	1.49	nt	nt	nt	nt	nt	nt
CC(C)Oc1cccc(C(=O)Nc2ccccc2N2CCOCC2)c1	i	nt	nt	nt	nt	nt	nt	nt
Cc1c(OC(C)C(=O)NCc2ccccn2)ccc2c3c(c(=O)oc12)CCCC3 (centres undefined)	i	1.5	nt	nt	nt	nt	nt	nt
O=[N+]([O-])c1ccc(NCCNS(=O)(=O)c2ccccc2)c(C(F)(F)F)c1	i	nt	i	i	nt	nt	nt	nt
O=C(COC(=O)c1c(Cl)cccc1Cl)Nc1cc(Cl)ccc1Oc1ccccc1	i	nt	nt	nt	nt	nt	nt	nt
